Screening results deposited in PubChem BioAssay by National Center for Advancing Translational Sciences (NCATS).
Gal4-VP16 FLuc – counter-screen for ROR gamma inhibitors: Gal4-VP16 reporter; Drosophila S2 Gal4-VP16 UAS-luciferase, luminescence, 20 h; Potency, µM (titrated, usually from 53.6 µM), inactives show top-dose activity, negative = inhibition, most hits filed as inhibitors; 310,000 tested, 3.5% active;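 further: Gal4-VP16 expression switched on by copper sulfate through the metallothionein promoter; potency means the concentration at half of the fitted maximal effect; on the % scale 0 is the no-effect control and ±100 the full control effect; nearly all actives have a fitted effect of over 50% in size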
SW480 rerep – induces DNA re-replication in SW480 colon adenocarcinoma cells; SW480 DNA re-replication, Hoechst DNA content imaging, 48 h; Potency, µM (titrated, usually from 46.1 µM), for inactives: at the highest dose re-replication activation, actives largely listed as activators; 340,000 tested, 1.8% active; further: potency means the concentration at half of the fitted maximal effect; % of control where 0% means no effect; nearly all actives have a fitted effect of over 55% in size
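Readout is total intensity of Hoechst-stained nuclei, excited at 405 nm and collected at 500-530 nm. Compound treatment lasted 48 hr at 37 C in 5% CO2 before staining.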
RORgamma inh – inhibitors of mouse ROR gamma transcriptional activity; 310,000 tested, 5.4% active; Potency, µM (highest dose often 53.6 µM), for the others: at the top dose activity change, negative = inhibition, actives largely listed as inhibitors; Drosophila S2 Gal4-RORgamma UAS-luciferase reporter, 20 h; further: potency means the concentration at half of the fitted maximal effect; on the % scale 0 is the no-effect control and ±100 the full control effect; nearly all actives have a fitted effect of over 60% in size
Target sequence (P51450 whole entry, looked up, the tested form may be a part): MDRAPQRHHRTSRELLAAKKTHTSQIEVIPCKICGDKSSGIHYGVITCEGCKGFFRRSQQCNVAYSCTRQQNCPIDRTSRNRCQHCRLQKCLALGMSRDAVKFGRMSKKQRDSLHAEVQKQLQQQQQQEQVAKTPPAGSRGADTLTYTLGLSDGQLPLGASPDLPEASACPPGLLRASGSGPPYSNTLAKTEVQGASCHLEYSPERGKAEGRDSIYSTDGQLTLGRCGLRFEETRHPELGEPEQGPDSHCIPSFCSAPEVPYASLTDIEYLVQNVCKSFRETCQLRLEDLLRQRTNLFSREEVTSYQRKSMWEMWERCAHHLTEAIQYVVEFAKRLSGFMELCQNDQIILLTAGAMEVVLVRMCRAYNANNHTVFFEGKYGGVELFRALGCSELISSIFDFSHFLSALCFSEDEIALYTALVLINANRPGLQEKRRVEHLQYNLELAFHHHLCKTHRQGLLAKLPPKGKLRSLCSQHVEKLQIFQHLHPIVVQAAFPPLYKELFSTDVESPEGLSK
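Luminescence from a UAS-regulated Photinus luciferase reporter in stably transfected Drosophila Schneider cells is measured; decreased signal marks ROR gamma inhibition. Fusion expression is induced by 700 uM copper sulfate for 20 hr.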
IL1B secr inh – inflammasome signaling inhibition, IL-1 beta readout; activity change, % at 57.5 µM; THP-1 LPS/ATP IL-1B secretion, AlphaLISA, 16 h; hits give low values; 360,000 tested, 4.7% active; in the data active means activity change below about -50%; inconclusive means mostly about -30% to -49%; further: on the % scale 0 is the no-effect control and ±100 the full control effect
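THP-1 cells pretreated 1 hr with compounds (up to 57.5 uM final), then stimulated with LPS (250 ng/mL final) plus ATP (1.25 mM final); secreted IL-1B measured by AlphaLISA after 16 hr, decreased signal indicating inhibition.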
MCF10A rerep – induces DNA re-replication in MCF 10a normal breast cells | 350,000 tested, 2.9% active | AID 624296 | Potency, µM (series often up to 46.1 µM), inactives show at the top dose activity, positive = re-replication, most hits filed as activators | MCF 10A DNA re-replication, Hoechst nuclear intensity, 48 h; further: potency means the concentration at half of the fitted maximal effect; % of control where 0% means no effect; nearly all actives have a fitted effect of over 50% in size
Numbers without * were called inactive; ? = inconclusive; / = not tested or not shown; [ ] = dose if it differs, or a comment. An excerpt weighted towards active compounds, which were near 11% of everything screened. Unless noted, the call rests on the fitted dose curve; in most records, active means well fitted curve in the direction sought with a large enough effect; inconclusive means small, poorly fitted or top-dose-only effect, or another doubt; inactive means no such curve, though single readings can be large; an effect the other way counts as inactive or inconclusive.

SMILES | Gal4-VP16 FLuc | SW480 rerep | RORgamma inh | IL1B secr inh | MCF10A rerep
CCCC[C@@H]1C[C@H]1C(NC(=O)c1ccccc1)c1ccc(-c2ccccc2)cc1 (some centres not stated) | 6% | / | 6% | / | /
CS(=O)(=O)N(CC(O)CON=C1c2ccccc2-c2ccccc21)c1ccc(F)cc1 (configuration not stated) | -14% | -5% | ? | -6 | -5%
CCc1ccc(/C=C2/SC(=S)N(CCC(=O)NCCCN3CCOCC3)C2=O)cc1 | 6% | 2% | 16% | -30 | 16%
Cc1cc(C)nc(-n2nc(C)c(Oc3ccccc3O)c2C)n1 | ? | 2% | 10µM* | 37 | -6%
CCOC(=O)N1CCN(C(=O)COC(=O)c2ccc(S(=O)(=O)N(CC)CC)cc2)CC1 | / | -3% | / | 16 | -1%
COc1ccc(C(CNC(=O)c2cccc(NS(=O)(=O)c3ccc(C)c(F)c3)c2)N2CCOCC2)cc1 (configuration not stated) | / | -395% | / | ? | 9%
COc1ccc(CCNC(=O)c2cc3c(=O)n4cccc(C)c4nc3n(Cc3ccco3)c2=N)cc1OC | 1.1µM* | ? | 1.6µM* | 10 | ?
NC(=O)c1nsc(C(=O)N(c2ccc(Cl)cc2)C(C(=O)NCC2CCCO2)c2cccs2)c1N (configuration not stated) | -10% | ? | 15% | -83* | 8%
COc1cccc(C(O)c2nc(-c3ccc(Cl)cc3)cs2)c1 (configuration not stated) | / | / | / | 1 | /
C=CC[C@@H]1C=C[C@H](O/N=C(\C)CCN2CCc3nc(-c4ccccc4)c(-c4ccccc4)cc3C2)[C@H](CO)O1 | -6%[10 µM] | / | -7%[10 µM] | / | /
Cc1cccc(C(=O)OCC(=O)N2CCC(c3ccccc3)=N2)c1O | / | -15% | / | -8 | 3%
COc1ccc(-c2nc3c4c(ncn3n2)-c2ccccc2CC42CCCC2)cc1 | -14% | -1% | -6% | 24 | 9%
O=C(N/N=C/c1ccc([N+](=O)[O-])s1)c1ccncc1 | 4.5µM* | 4% | 4.5µM* | -98* | ?
O=C(Nc1ccn(CC(=O)N2CCN(c3ccccn3)CC2)c(=O)n1)OCc1ccccc1 | / | -9% | / | 7 | -1%
CCCCC(=O)N(C)c1c(CC)nc2c(OCc3cc(Cl)cc(Cl)c3)cccn12 | / | / | / | -62* | /
Cc1ccc2nc(N(CCN(C)C)C(=O)c3ccc4c(c3)OCCO4)sc2c1 | -8% | 3% | 13% | -29 | 2%
CCc1nc2ccc(C(=O)NCc3ccc(OC)cc3)cn2c1N(C)Cc1ccc(OC)cc1 | / | / | / | -11 | /
CC[C@H](C)[C@H](NC(=O)[C@H](Cc1ccccc1)NC(=O)[C@H](CCC(=O)O)NC(=O)[C@H](CCCCN)NC(=O)[C@H](C)NC(=O)[C@H](C)NC(=O)[C@H](CCC(N)=O)NC(=O)CNC(=O)[C@H](CCC(=O)O)NC(=O)[C@H](CC(C)C)NC(=O)[C@H](Cc1ccc(O)cc1)NC(=O)[C@H](CO)NC(=O)[C@H](CO)NC(=O)[C@@H](NC(=O)[C@H](CC(=O)O)NC(=O)[C@H](CO)NC(=O)[C@@H](NC(=O)[C@H](Cc1ccccc1)NC(=O)[C@@H](NC(=O)CNC(=O)[C@H](CCC(=O)O)NC(=O)[C@H](C)NC(=O)[C@@H](N)Cc1cnc[nH]1)[C@@H](C)O)[C@@H](C)O)C(C)C)C(=O)N[C@@H](C)C(=O)N[C@@H](Cc1c[nH]c2ccccc12)C(=O)N[C@@H](CC(C)C)C(=O)N[C@H](C(=O)N[C@@H](CCCCN)C(N)=O)C(C)C | -7% | / | 2% | / | /
COc1ccc(OC)c(S(=O)(=O)N/N=C(/C)c2ccc3c(c2)OCO3)c1 | -5% | -7% | -10% | -6 | 17%
Cc1sc(NC(=O)/C=C/c2ccc3c(c2)OCO3)nc1-c1ccccc1 | -11% | 6% | 10% | -22 | ?
C=C1CCN(c2ccc(C(=O)NCc3ccccc3)cc2[N+](=O)[O-])CC1 | 6% | -1% | 7% | 0 | -7%
COc1cc(OC)cc(N(C(=O)C2COc3ccccc3O2)C(C(=O)NC2CCCCC2)c2ccc(O)cc2)c1 (configuration not stated) | ? | ? | 42% | -60* | 7%
C/C(=N\NC(=O)c1cccnc1)c1cccc([N+](=O)[O-])c1 | -3%[10 µM] | 22% | 1% | -25 | -1%
Cc1c(C(=O)N2CCOCC2)c(S(=O)(=O)Nc2ccc(C(C)C)cc2)c(C)n1C | -9% | -3% | -2% | 42 | 11%
Oc1csc(Cc2nc(-c3ccc(Br)cc3)cs2)n1 | -4% | -130% | ? | 21 | ?
SMILES | Gal4-VP16 FLuc | SW480 rerep | RORgamma inh | IL1B secr inh | MCF10A rerep
CCN1C(=O)c2cccc3c(S(=O)(=O)N4CCNCC4)ccc1c23 | / | 6.5µM* | / | -13 | ?
CC(C)(C)c1ccc(C2CC2C(=O)N/N=C\c2ccc[nH]2)cc1 (configuration not stated) | 6.3µM* | ? | 10µM* | -61* | ?
CC(NC(=O)C12CC3CC(CC(O)(C3)C1)C2)c1ccc(Cl)cc1Cl (configuration not stated) | 6% | -8% | -24% | 11 | -4%
COc1ccc(/C=N/NC(=O)c2ccoc2C)cc1COc1c(C)cccc1C | ? | ? | 11µM* | 6 | 7.1µM*
O=C(NCC1CCCO1)Nc1ccc(Cl)cc1 (configuration not stated) | -2% | -2%[9.22 µM] | 6% | 3 | -4%
O=c1c(N2CCOCC2)c(N2CCOCC2)c1=O | -1% | -24% | 30% | 0 | 0%
S=C(NCC1CCCO1)Nc1ccc(Cl)cc1Cl (configuration not stated) | ? | -4% | 16µM* | -9 | 0%
COCCOC(=O)N/C=C\c1nc2ccccc2c(=O)[nH]1 | 15% | 16µM* | 17% | 33 | ?
Cc1ccc(C(=O)O/N=C(\N)Cc2ccc([N+](=O)[O-])cc2)c(Cl)c1 | -17% | ? | -22% | ? | 18µM*
C=C1CCC[C@]2(C)C[C@H]3OC(=O)C(CNCC(OC)OC)[C@H]3CC12 (some centres not stated) | -15% | ? | 3% | -78* | ?
Oc1ccccc1-c1cc(-c2ccc3c(c2)OCCO3)n[nH]1 | ? | -2% | 3.2µM* | -61* | -9%
CCCCCC(=O)NC(=S)Nc1ccc(N2CCOCC2)cc1 | 2.2µM* | -2% | 1.3µM* | -11 | 2%
Cn1c(=O)cc(SCC(=O)N2CCN(c3ccccn3)CC2)c2ccccc21 | -12% | 0% | -2% | -50* | ?
CCSc1nnc(NC(=O)CN2C(=O)N(C)C3(CCCCC3)C2=O)s1 | / | -2% | / | 1 | 0%
Cc1ccc(C)c(-c2nnc(NC(=O)CCS(=O)(=O)c3ccccc3)o2)c1 | / | -2% | / | 6 | ?
O=C(CN1CC[n+]2c(-c3cccs3)csc21)c1ccc(-c2ccccc2)cc1 | -23% | -2% | 5% | -89* | ?
O=c1c2cc(F)ccc2sn1-c1ccc(F)cc1 | / | ? | / | -114* | ?
COc1ccc(C2SCC(=O)N2CCc2ccc(OC)c(OC)c2)cc1 (configuration not stated) | 2.8µM* | 10µM* | ? | 3 | 0.52µM*
CCCCN(C(=O)CCN1C(=O)C2CC=CCC2C1=O)c1c(N)n(CCCC)c(=O)[nH]c1=O (configuration not stated) | / | -9% | / | 12 | 3%
CC(OC(=O)c1ccc2ncsc2c1)C(=O)NCc1ccccc1 (configuration not stated) | 3% | / | ? | / | /
O=C(C[n+]1cnn(CC(=O)c2ccc(Cl)cc2Cl)c1)c1ccc([N+](=O)[O-])cc1 | -4% | ? | -6% | -71* | 11%
CCN(CC)C(=O)C1=C(C)N(CCCOC)C(=O)C(CC(=O)NC(c2ccccc2)c2ccccc2)C1 (configuration not stated) | / | / | / | 4 | /
CC(=O)Oc1c(C)cc(Cl)cc1C(=O)Nc1ccc([N+](=O)[O-])cc1Cl | 1µM* | 6.5µM* | 1µM* | -67* | 17%
